Results filed as inconclusive are left out. Active and inactive are the calls of the source. How the source made its calls, unless noted: active means hit-call score of the fitted dose curve at least 0.9, where 1 is the maximum; inconclusive means response in the unintended direction; inactive means score below 0.9.
What was measured:
[1] = CCTE_Deisenroth_AIME_384WELL_CTox_Active: Cytotoxicity Assessment (CTOX) in CCTE's 384-well Estrogen Receptor Transactivation Assay with AIME metabolic competence (metabolism positive), Deisenroth Lab (AID 2284037);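 further: chemicals first conditioned 2 h by alginate-bound induced rat liver S9 before cells; activity means signal loss indicating cell death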
Outline: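 VM7Luc4E2 breast cells received medium pre-incubated 2 h with chemical over alginate microspheres holding induced male Sprague Dawley rat liver S9; viability read 24 h later by protease-substrate fluorescence. Loss of signal, bidirectional fit, 0.002–200 uM.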

[2] = CCTE_Deisenroth_AIME_384WELL_CTox_Inactive: Cytotoxicity Assessment (CTOX) in CCTE's 384-well Estrogen Receptor Transactivation Assay without AIME metabolic competence (metabolism negative), Deisenroth Lab (AID 2284039);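 further: cell viability via live-cell protease substrate cleaved to fluorescent probe; cells exposed 24 h to medium preincubated 2 h with alginate-water beads without S9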
Outline: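 Metabolism-negative arm: chemicals (10-point, 0.002 - 200 uM) preincubated 2 h with alginate-water lids, medium moved onto VM7Luc4E2 cells for 24 h. Fluorescent live-cell protease readout; bidirectional curve fit.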

[3] = CCTE_Shafer_MEA_dev_firing_rate_mean: CCTE's Neural Network Formation Assay for Mean Firing Rate, Shafer Lab (AID 2284031; active means hit-call score of the fitted dose curve at least 0.9, where 1 is the maximum; inactive means score below 0.9;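 on AC50: curve fitted for loss of firing so AC50 reflects decreased mean firing rate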)
Outline: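 Primary rat cortical neurons on 48-well MEA plates, exposed from plating day 0 with dosing renewed on DIV 5 and 9. Mean well firing rate over active electrodes, recorded days 5, 7, 9, 12, summarised as trapezoidal AUC.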

[4] = CCTE_Shafer_MEA_dev_per_burst_spike_percent: CCTE's Neural Network Formation Assay for Percent of Spikes in a Burst, Shafer Lab (AID 2284032; active means hit-call score of the fitted dose curve at least 0.9, where 1 is the maximum; inactive means score below 0.9;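 on AC50: fitted as a decrease in burst spike percentage below DMSO baseline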)
Outline: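 Rat primary cortical neurons on 16-electrode MEA wells, dosed from plating day 0 for 12 days with renewal on DIV 5 and 9; spikes-in-bursts percentage averaged over bursting electrodes, collapsed as AUC across days 5, 7, 9, 12; loss direction versus DMSO.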

[5] = CCTE_Shafer_MEA_dev_active_electrodes_number: CCTE's Neural Network Formation Assay for Number of Active Electrodes, Shafer Lab (AID 2284040);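 on AC50: potency for loss of active electrodes versus DMSO so lower counts are hits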
Outline: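 Primary rat cortical neurons on 16-electrode MEA wells, exposed from day 0 through day 12 with compound renewed at DIV 5 and 9 feeds. Active electrodes (mean firing ≥5 spikes/min) counted at DIV 5, 7, 9, 12; trapezoidal AUC across days, loss-of-signal versus DMSO.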

[6] = biological target: Estrogen receptor (Homo sapiens) (UniProt P03372); experiment: CCTE_Deisenroth_AIME_384WELL_LUC_Inactive: CCTE's 384-well Estrogen Receptor Transactivation Assay without AIME metabolic competence (ERTA luciferase; metabolism negative), Deisenroth Lab (AID 2284038);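 further: hits raise estrogen receptor luciferase signal so potencies reflect agonists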
Outline: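 Metabolism-negative mode: chemicals (10-point, 0.002–200 uM) held 2 h with alginate-water microspheres, then conditioned medium applied to VM7Luc4E2 cells for 24 h. Luciferase induction referenced to 17beta-estradiol.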

Estrogen receptor (Homo sapiens), sequence (P03372 whole entry, looked up): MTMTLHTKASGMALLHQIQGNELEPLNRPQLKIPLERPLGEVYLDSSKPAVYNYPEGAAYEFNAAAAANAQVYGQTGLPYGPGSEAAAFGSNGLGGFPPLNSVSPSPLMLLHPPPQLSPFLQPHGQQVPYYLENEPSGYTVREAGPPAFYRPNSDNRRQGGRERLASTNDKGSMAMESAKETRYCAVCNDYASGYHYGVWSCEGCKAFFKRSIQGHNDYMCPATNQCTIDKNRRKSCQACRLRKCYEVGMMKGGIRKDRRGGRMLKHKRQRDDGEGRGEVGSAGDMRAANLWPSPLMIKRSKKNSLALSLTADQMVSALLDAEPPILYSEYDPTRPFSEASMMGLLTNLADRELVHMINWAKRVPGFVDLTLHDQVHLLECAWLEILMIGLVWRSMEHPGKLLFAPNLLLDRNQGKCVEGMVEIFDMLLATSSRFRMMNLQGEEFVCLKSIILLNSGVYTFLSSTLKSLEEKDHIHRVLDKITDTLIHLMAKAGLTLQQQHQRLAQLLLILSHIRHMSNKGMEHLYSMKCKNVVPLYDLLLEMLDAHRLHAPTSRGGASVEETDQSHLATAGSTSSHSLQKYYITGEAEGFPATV

What does the source list for Cc1[nH]nc2c1N=C(c1ccccc1Cl)c1cc([N+](=O)[O-])ccc1N2?
AC50 [1]: 159 µM (active); AC50 [2]: 138 µM (active)

For CC(O)COc1ccccc1 (stereo not drawn), which outcome [1] is on record?
The outcome was “inactive”.

What about the outcome [2] of the same molecule?
The outcome was “inactive”.

Which outcome [2] does the source give for CC(C)[C@@H]1CC[C@@H](C)C[C@H]1O here?
The outcome was “inactive”.

Which AC50 [1] does the source give for NC(=NCCCCCCN=C(N)/N=C(\N)Nc1ccc(Cl)cc1)/N=C(\N)Nc1ccc(Cl)cc1 here?
Its AC50 is 59.5 µM (active).

What about the AC50 [2] of the same molecule?
Its AC50 is 46.8 µM (active).

Which results are given for O=C(F)C(F)(F)C(F)(F)C(F)(F)C(F)F?
outcome [3]: inactive; outcome [4]: inactive; outcome [5]: inactive

Which AC50 [3] does the source give for CN(Cc1cnc2nc(N)nc(N)c2n1)c1ccc(C(=O)N[C@@H](CCC(=O)O)C(=O)O)cc1 here?
The AC50 was 0.123 µM (active).

What about the AC50 [4] of the same molecule?
Its AC50 is 0.0318 µM (active).

And the AC50 [5]?
Its AC50 is 0.0303 µM (active).

For CCCCCCCCCCCCOC(=O)c1cc(O)c(O)c(O)c1, which outcome [1] is on record?
Its outcome is “inactive”.

What about the outcome [6] of the same molecule?
The outcome was “inactive”.

What about the AC50 [2] of the same molecule?
Its AC50 is 128 µM (active).

Which outcome [3] does the source give for FCOC(C(F)(F)F)C(F)(F)F here?
The outcome was “inactive”.

What about the outcome [4] of the same molecule?
The outcome was “inactive”.

What about the outcome [5] of the same molecule?
Its outcome is “inactive”.

With Cc1cc(Cc2cc(C)cc(C(C)(C)C)c2O)c(O)c(C(C)(C)C)c1 as the molecule, how does the AC50 [1] read?
The AC50 was 43.1 µM (active).

What about the AC50 [2] of the same molecule?
The AC50 was 41.8 µM (active).

With c1cnc2c(c1)ccc1cccnc12 as the molecule, how does the AC50 [1] read?
Its AC50 is 30.9 µM (active).

What about the AC50 [2] of the same molecule?
Its AC50 is 15.7 µM (active).
